# cardiac RTF act: cardiac RTF calcium sensitivity activators, primary screen, biochemical, IANBD-TnC fluorescence, EC20 calcium; IANBD-labeled TnC RTF fluorescence at EC20 calcium; 0% EC20 calcium, 100% full calcium; 340,000 compounds, 0.24% hits; activation, % at 7.2 µM;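 active = activation above the mean over all tested compounds plus 3 SD, cut at about 30% in these data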;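 note: rise in fluorescence read as greater calcium sensitivity of cardiac thin filaments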
# Cardiac RTF inh: cardiac RTF calcium sensitivity inhibitors, primary screen, biochemical, IANBD-TnC fluorescence, EC70 calcium; Troponin I, cardiac muscle (Homo sapiens) + Troponin T, cardiac muscle (Homo sapiens) + …; IANBD-labeled cardiac RTF, Ca2+ fluorescence; 340,000 compounds, 0.12% hits; inhibition, % at 7.15 µM;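 active = inhibition above the mean inhibition of all tested compounds plus 3 SD, cut at about 17% in these data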;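 note: assay run at fixed EC70 calcium of 1.6 mM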
# CRFBP-R2 block: antagonists of CRF-BP/CRF-R2 complex, primary screen, cell-based, HEK293, calcium dye fluorescence, uHTS; 350,000 compounds, 0.59% hits; AID 588475, 2011; CRF-induced calcium fluorescence; inhibition, % at 11.8 µM;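 active = inhibition of the ligand-induced calcium signal above about 50% at the single tested concentration, limit read from the data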
# CRFBP-R2 agonist: agonists of CRF-BP/CRF-R2 complex, primary screen, cell-based, HEK293, calcium dye fluorescence, uHTS; CRF-binding protein / CRF receptor 2 complex (human); calcium dye fluorescence (FLIPR); percent of saturating CRF peptide response; activation, % at 13.2 µM; 350,000 compounds, 0.46% hits; AID 588473, 2011;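 active = activation of at least 50%, plus an integration ratio under a set limit after plate pattern correction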;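 note: plate controls were neutral control wells without compound for no effect and CRF at EC100 for full effect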
# RTF Ca inh conf: cardiac RTF calcium sensitivity inhibitors, confirmation, biochemical, fluorescence readout; shares compounds with Cardiac RTF inh; inhibition, % at 7.15 µM; reconstituted cardiac thin filaments; 360 compounds, 8% hits; in the data active = inhibition above about 18%
# * = called active by the depositor; · = no result given. Most compounds without a hit are left out; they make up all but 1.3% or so of the library.
SMILES,cardiac RTF act,Cardiac RTF inh,CRFBP-R2 block,CRFBP-R2 agonist,RTF Ca inh conf
CCCC(CCC(=O)Nc1ccn(-c2ccccc2)n1)C(=O)O (stereo not given),3,-7,3,2,·
O=C(O)COc1ccc(/C=N/NC(=O)c2ccc(-c3csc(Nc4ccc(Cl)cc4)n3)cc2)cc1,-22,34*,-5,-1,18*
CN(C)CC[C@@H](c1ccc(Cl)cc1)c1ccccn1,2,17*,-17,1,0
COC(=O)CCCC1=CC2=C(c3ccccc3)C(=O)C(C)(OC(=O)C3CCCC3)C(=O)C2=CN1CCN1CCOCC1 (stereo not given),-3,-11,3,1,·
OC1COCOC1C(O)C1OCOCC1O (stereo not given),7,7,13,2,·
COc1cc(/C=C2\SC(=Nc3ccccc3)N(CCc3c[nH]c4ccccc34)C2=O)ccc1OC(C)C(=O)O (stereo not given),-20,35*,-21,-2,4
O=C(O)c1cccc(-n2cccc2/C=C2/NC(=O)N(c3ccc(Cl)cc3)C2=O)c1,-46,75*,12,0,55*
CSC(=NCc1ccc(F)cc1)NS(=O)(=O)c1cccs1,-1,17*,5,0,0
CCCCC(CC)CN=C(N)NC(N)=NCCCCCCN=C(N)NC(N)=NCC(CC)CCCC (stereo not given),0,23*,-71,112*,3
CC1=CC(C)(C)C(C(=O)O)C(C(=O)O)C1 (stereo not given),10,18*,-23,-2,-6
O=C(O)CCCN1C(=O)/C(=C/C=C/c2ccco2)SC1=S,-28,51*,5,-2,10
CCOc1ccc(CN(C)C(=O)c2cccnc2OCC)cc1OC,-3,18*,7,-1,0
CN(c1ccccc1)S(=O)(=O)c1ccccc1Br,4,17*,25,-2,0
CCOc1ccccc1NC(=O)CCc1nnc2ccc(N3CCC4(CC3)OCCO4)nn12,6,-5,-20,1,·
Cc1cc(F)ccc1S(=O)(=O)Nc1nc2ccccc2nc1Cl,6,-1,21,-1,·
COc1ccc(-c2nn(-c3ccccc3)cc2C(=O)NCCCn2ccnc2)cc1,-4,26*,-21,-1,-8
O=C(NN=Cc1ccccc1O)c1cccc([N+](=O)[O-])c1,0,-4,4,1,·
Cc1ccc(N(CC(=O)N(C)Cc2ccccc2)S(C)(=O)=O)cc1C,-7,-1,11,0,·
O=c1cc[nH]c2c1ccc1c(=O)cc[nH]c12,5,-16,6,0,·
COc1ccc(/C=C2\SC(=S)N(CC(=O)N3CCN(C)CC3)C2=O)cc1,·,·,5,0,·
O=C(NNC(=S)NC(=O)c1ccc(F)cc1)c1ccncc1,-4,-5,18,-2,·
COCC(=O)OCC(=O)Nc1ccc(Cl)cc1[N+](=O)[O-],-1,-10,-1,-4,·
CCc1ccc(OCC(=O)NNC(=O)c2nn(CC)c(=O)c3ccccc23)cc1,-3,18*,7,-2,-8
O=C(Cc1cccs1)NCCS(=O)(=O)N1CCN(c2ccccc2F)CC1,3,2,6,1,·
O=c1c(O)cccc2cc(O)c(O)c(O)c12,-40,87*,5,0,51*
SMILES,cardiac RTF act,Cardiac RTF inh,CRFBP-R2 block,CRFBP-R2 agonist,RTF Ca inh conf
Cc1onc(-c2ccccc2)c1C(O)c1ccc(F)cc1 (stereo not given),-1,-8,-1,0,·
COc1ccc(C2=CC3=C(Br)C(=O)C(C)(OC(=O)c4cccs4)C(=O)C3=CO2)cc1 (stereo not given),-18,20*,-29,10,0
COc1ccccc1OCC(O)COC(N)=O (stereo not given),-1,18*,-12,1,2
CC(Oc1ccc(F)cc1)C(=O)Nc1ccccc1N1CCCCC1 (stereo not given),0,-12,-47,19,·
CCCn1cc(CN2CCC(N3CCC(C(=O)N4CCOCC4)CC3)CC2)c(C)n1,0,-12,1,0,·
CCN(CC)CCNC(=O)c1ccc(Sc2ccc(C)cc2)c(NC(C)=O)c1,-1,18*,5,1,-5
CCc1ccccc1NC(=O)C1(S(=O)(=O)c2ccc(C)cc2)CC1,-7,17*,0,0,-1
Cc1nnc(SCC(=O)NCCN2C(=O)CSC2=O)n1-c1ccccc1,-5,23*,9,0,-1
O=S(=O)(Nc1ccccc1)c1cccc2nsnc12,2,-13,8,1,·
Cc1ccc(C)c(NC(=O)CN(C)C(=O)CSC(C)C(=O)Nc2cc(C)on2)c1 (stereo not given),-6,19*,-8,0,-1
O=C(COc1ccccc1Cl)Nc1ccc2c(c1)OCO2,-5,19*,0,0,-3
COc1ccccc1C(=O)NC(=O)COC(=O)CCOc1ccccc1C,-14,28*,-4,-2,-1
O=C(O)c1ccc(C2SCC(=O)N2Cc2ccccc2)cc1 (stereo not given),-4,-4,-5,1,·
COc1ccc(S(=O)(=O)n2ccc(-c3ccc(OCCN(C)c4ccccn4)cc3)n2)cc1,-2,17*,8,4,-2
CC1CCN(C(=O)COC(=O)CSc2ccc(C(N)=O)cc2[N+](=O)[O-])CC1,-1,17*,23,-1,1
CC1CC(C)CN(C(=O)C2CCN(S(=O)(=O)c3cccs3)CC2)C1 (stereo not given),-3,-12,-11,-1,·
COc1ccc(CCC(=O)OCC(=O)NC2CCCC2)cc1OC,·,·,1,-1,·
O=P(c1ccccc1)(c1ccccc1)C(O)c1cccs1 (stereo not given),·,·,-3,-2,·
COc1ccc(-c2cc(-c3ccc(OC)cc3)[nH]n2)cc1,4,17*,-79,7,1
Cc1ccc(C2=N/C(=C\N3CCCCC3)C(=O)O2)cc1,1,-4,2,-4,·
O=C(Nc1ccc([N+](=O)[O-])cc1Cl)c1cccc([N+](=O)[O-])c1,·,·,25,-1,·
CCCCN1C(=O)N(CCc2ccc(F)cc2)S(=O)(=O)c2cc(C(F)(F)F)ccc21,5,0,-8,8,·
O=C(NCc1cc([N+](=O)[O-])ccc1O)c1cccc(NS(=O)(=O)c2ccccc2)c1,5,-11,1,0,·
CCOC(=O)C1=C(O)C(=O)N(Cc2cccnc2)C1c1ccc(OC)cc1 (stereo not given),·,·,11,-4,·
CCc1ccc(N=C2NC(=O)/C(=C/c3cc(OC)c(O)c(OC)c3)S2)cc1,2,-12,-25,5,·
C=CCN1C(=O)c2ccc(C(=O)OCC(=O)N3CCN(c4ccccc4)CC3)cc2C1=O,4,21*,27,-2,-3
Cc1ccc(Oc2ncccc2C(=O)NCC(=O)O)cc1,7,-5,-18,0,·

# Screening data from PubChem.
